Measured values reported in PubChem BioAssay AID588676 (Johns Hopkins Ion Channel Center, 2011).
Screen size: about 310,000 compounds; about 3,900 (1.3%) were called active. This is one part of a sample in which actives are shown more often than they occur.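 The calls were made as follows: active = calcium-response B-score plate-corrected more than 3 library SD below zero, starting fluorescence within 5 deviations, no agonist response on first addition; inactive = the rest.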

Target: Mas-related G-protein coupled receptor member X1 (Homo sapiens) (UniProt Q96LB2)
Test: blockade of BAM8-22-evoked MrgX1 calcium response – HEK293 cells, Fluo-4 calcium flux, primary screen (AID 588676);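 as to B-score: peak minus trough fluorescence over baseline after final BAM8-22 challenge near maximal dose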
Conditions: Fluo-4, BAM8-22 antagonism, at 10 µM; active compounds read low

Mas-related G-protein coupled receptor member X1 (Homo sapiens), sequence (Q96LB2 whole entry, looked up): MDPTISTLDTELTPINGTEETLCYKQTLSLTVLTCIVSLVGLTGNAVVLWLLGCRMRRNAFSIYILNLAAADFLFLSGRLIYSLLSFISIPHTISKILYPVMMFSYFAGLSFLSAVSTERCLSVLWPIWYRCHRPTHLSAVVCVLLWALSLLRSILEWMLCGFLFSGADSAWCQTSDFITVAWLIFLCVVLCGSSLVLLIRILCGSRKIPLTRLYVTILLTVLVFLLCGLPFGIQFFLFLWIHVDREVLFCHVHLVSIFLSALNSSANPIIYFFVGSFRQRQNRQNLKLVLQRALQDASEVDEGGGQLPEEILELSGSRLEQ

SMILES	B-score
COc1ccccc1NC(=S)N1CCC(NC(=O)C23CC4CC(CC(C4)C2)C3)CC1	inactive
Cc1cc(NC(=O)[C@H](C)NC(=O)c2ccco2)ccc1Br	inactive
Nc1nc(-c2sc3nc4c(cc3c2N)CCCC4)nc(N2CCOCC2)n1	inactive
CC1Cc2ccccc2N1C(=O)CSc1nnc(-c2ccc(S(=O)(=O)N3CCCC3)cc2)n1C (centres undefined)	inactive
C#CCOCCOCCOCCNc1nc(N2CCN(C(=O)CCCCCCCCCCNC(=O)[C@H]([C@@H](C)CC)n3cc(CCCCN=C(N)N)nn3)CC2)nc(N2CCN(C(=O)CCCCCCCCCCNC(=O)[C@H](CO)n3cc(CCCSC)nn3)CC2)n1	inactive
Cc1cccc(NC(=O)COc2ccccc2C)n1	-4.62 (active)
NC(=O)c1ccccc1N=Cc1ccc2ccccc2c1	inactive
CC1(C)CC(N2CCN(C(c3ccccc3)c3ccccc3)CC2)=CC(=[N+]2CCCCC2)C1	-4.89 (active)
Cc1ccc(S(=O)(=O)N2CCN(C)CC2)cc1C(=O)NC1CCCCC1	inactive
CCCCCCCCCCCCN1C(=O)CSC1c1cccnc1 (centres undefined)	inactive
CN(c1cccc(NC(=O)c2ccc(CN3CCc4ccccc4C3)cc2)c1)S(C)(=O)=O	inactive
CCc1cc2c(NC(Cc3ccccc3)C(=O)O)ncnc2s1 (centres undefined)	inactive
CCOC(=O)C1=C(O)/C(=C/c2cc(C)n(-c3ccccc3)c2C)N=C1C	-4.95 (active)
CCN1CCN(C2CCCCC2NS(=O)(=O)c2ccc(Cl)cc2)CC1 (centres undefined)	inactive
Fc1ccc(-c2ccc(CNCc3ccccn3)o2)cc1Cl	inactive
CCCCN(C)CCC(=O)Nc1ccc(Cl)cc1	inactive
CC1(C(=O)NNC(=S)NCC2CCCO2)CC1(Cl)Cl (centres undefined)	-5.39 (active)
COC(=O)c1c(NC(=O)c2c(Cl)cnn2C)sc(C)c1C	-4.74 (active)
O=C(NC1CCCC1)C(c1ccccn1)N(C(=O)c1csnn1)C1CCCC1 (centres undefined)	inactive
C=CCn1c(SCC(=O)/C(C#N)=C(\C)N)nc2sc(C)c(C)c2c1=O	inactive
O=C(Nc1ccc(C(=O)O)c(O)c1)c1ccccc1	inactive
Cc1nn(-c2ccccc2)c2c1C(c1ccc(F)cc1)C(C#N)=C(N)O2 (centres undefined)	-13.4 (active)
COc1ccc([N+](=O)[O-])cc1N(CC(=O)Nc1ccccc1C(=O)N1CCOCC1)S(C)(=O)=O	inactive

SMILES	B-score
COCCNC(=O)Nc1ccc2nc(-c3ccco3)c(-c3ccco3)nc2c1	-6.82 (active)
CCCN1C2CCCC1CC(NC(=O)NC13CC4CC(CC(C4)C1)C3)C2 (centres undefined)	inactive
CCOC(=O)CSc1nc(C)c(Oc2ccc(Cl)cc2Cl)c(=O)[nH]1	inactive
CCSc1sc(CC)cc1C=O	inactive
NC(=O)CC[C@@H]1NC(=O)[C@@H]2CCCN2C(=O)c2cc([N+](=O)[O-])cc(F)c2NCCC[C@@H](C(N)=O)NC1=O	inactive
COc1ccc(NS(=O)(=O)c2ccc(F)cc2F)cn1	inactive
Cc1nc(-c2ccc(F)cc2)c(CC(=O)N2CCN(S(=O)(=O)c3ccc(F)cc3)CC2)s1	inactive
COc1ccc(NC(=O)CCC(=O)N2CCN(S(=O)(=O)c3ccc(C)cc3)CC2)c(OC)c1	inactive
O=C(NCc1ccncc1)NC12CC3CC(CC(C3)C1)C2	inactive
COC(=O)c1ccc(NC(=O)CSc2nc(N)c(NC(=O)c3ccc(Br)o3)c(=O)[nH]2)cc1	inactive
COCCCN(C(=O)Cn1ncc2c(=O)oc3ccc(C)cc3c21)C(C)c1ccncc1 (centres undefined)	-9.22 (active)
CCc1nn(CC(=O)N2CCN(c3cc(C)ccc3C)CC2)c(=O)c2cc3occc3n12	inactive
COC(=O)c1sccc1NS(=O)(=O)c1ccc(F)cc1F	-4.66 (active)
COc1ccc(OCCCC(=O)OC(C)C(=O)Nc2ccccc2[N+](=O)[O-])cc1 (centres undefined)	inactive
CCOc1ccc(S(=O)(=O)NCCC(=O)N2CCCCCCC2)cc1	inactive
CCS(=O)(=O)c1ccc2oc(SCC(=O)N3c4ccccc4CC3C)nc2c1 (centres undefined)	inactive
Cc1ccc(S(=O)(=O)N2[C@@H](c3ccccc3F)C(C(=O)O)=CC[C@H]2c2ccc(Cl)cc2)cc1	inactive
Nc1ccc2nc3c(=O)[nH]c(=S)[nH]c3nc2c1	inactive
CCOC(=O)c1ccc(NC(=O)c2cccnc2)cc1	inactive
CSc1nnc(NC(=O)c2nc(S(=O)(=O)Cc3ccc(C)cc3)ncc2Cl)s1	inactive
CN(Cc1ccccc1)C(=O)C(=O)c1cn(CC(=O)N2CCCC2)c2ccccc12	inactive
O=C1CSC(=S)N1c1ccc(Cl)c(Cl)c1	inactive
CCCCCCCCCCOC(=O)Cn1c(COc2cccc(OC)c2)[n+](C)c2ccccc21	-13.2 (active)

SMILES	B-score
Cc1cc(OCCCCOc2ccc(C#N)cc2)ccc1[N+](=O)[O-]	inactive
Cc1c(C=O)c2ccccn2c1C(=O)c1ccncc1	inactive
Cn1cnnc1SCC(=O)NNC(=O)COc1ccc(Br)cc1	inactive
COc1cc(C2/C(=C(\O)c3ccc4c(c3)CC(C)O4)C(=O)C(=O)N2Cc2ccco2)ccc1O (centres undefined)	-5.81 (active)
CCOC(=O)C1CCN(C(=O)CN2C(=O)c3cccnc3Oc3ccc(C)cc32)CC1	inactive
CCc1ccc(C(=O)NC(=S)Nc2ccccc2N2CCOCC2)cc1	inactive
COc1cc2c(cc1OC)C(C(C)C)=NC(C)(C)C2	inactive
CCC(=O)NC(Nc1nc2ccc(C)cc2s1)(C(=O)OC)C(F)(F)F (centres undefined)	inactive
Cc1nc2ccccc2nc(C)c1=NOCc1ccc(Cl)cc1Cl	inactive
N/C(=N\OS(=O)(=O)c1cccc([N+](=O)[O-])c1)c1ccncc1	inactive
C=CCNC(=O)c1sc(SC)cc1-c1ccc(Cl)cc1	inactive
CC(NC(=O)c1ccccc1F)c1cccc2ccccc12 (centres undefined)	inactive
Cc1ccc(S(=O)(=O)N2CCN(C(=O)N3CCOCC3)CC2)c(C)c1	inactive
O=C(Cn1c(-c2cscn2)nc2ccccc21)Nc1ccc(Cl)cc1	inactive
CCOC1CCCCC1NS(=O)(=O)c1ccc(Cl)cc1 (centres undefined)	-6.36 (active)
CNC(=O)c1csc(-c2ccccc2)n1	inactive
O=C(Cc1ccccc1)Nc1cccc(C(=O)N/N=C/c2ccco2)c1	-18.1 (active)
O=c1cc(CO)oc(C(Nc2cccc(C(F)(F)F)c2)c2ccccn2)c1O (centres undefined)	inactive
C=CCSc1nc(Cc2ccc(Cl)cc2)nc2ccccc12	-5.91 (active)
CCn1c(COc2cccc(OC)c2)nnc1SCC(=O)N1CCOCC1	inactive
COc1ccc(/C=N/NC(=O)C2CC2)c(OC)c1OC	inactive
NC(=O)c1cc(S(=O)(=O)N2CCCC2)ccc1OCc1ccc(F)cc1	inactive
Cc1ccc(S(=O)(=O)n2nc(OC(=O)C(C)(C)C)cc2N)cc1	-8.79 (active)
